Screening results as filed in PubChem.
Only some compounds are listed: those with a hit (about 19% of all), similar ones and a draw of the others.
Shiga toxin inh = inhibitors of Shiga toxin in Vero cells | Vero cells, Shiga toxin protein synthesis inhibition reporter | AID 2315 | inhibition, % at 38.7 µM | actives 9.2% (n = 290,000); in the data active means inhibition mostly above about 28%, no sharp cut-off; inactive means mostly below about 43%
Pf growth 48h = inhibits P. falciparum growth in the first generation, 48 h; P. falciparum luciferase growth in erythrocytes, 48 h; Potency, µM (doses to about 28.7 µM), actives largely listed as inhibitors; actives 5.9% (n = 310,000); AID 504832
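Luminescence readout; reporter = integrated firefly luciferase in P. falciparum. RBC culture at 2% hematocrit, 0.1% parasitemia final, 37 C/5% CO2; decreased signal taken as growth inhibition.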
Pf growth 96h = P. falciparum growth inhibition at 96 hour, primary screen for plastid delayed-death inhibitors. P. falciparum luciferase reporter growth, 96 h. Potency, µM (top dose mostly 28.7 µM), hits mostly inhibitors. actives 6.9% (n = 320,000). AID 504834
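P. falciparum expressing integrated firefly luciferase grown in erythrocytes (2% hematocrit, 0.05% parasitemia final) with compounds for 96 hours at 37 C, 5% CO2. Growth inhibition read as loss of luminescence after adding luciferase detection reagent.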
AMA1 RON2 block = inhibitors of Plasmodium falciparum AMA1-RON2 interaction. AlphaScreen AMA1-biotinylated RON2 peptide binding. Potency, µM (doses to about 58.2 µM), most hits filed as inhibitors. actives 0.2% (n = 360,000). AID 720542; further: nearly all actives have a fitted effect of over 45% in size
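AMA1 (3D7) with his tag at 25 nM final met compounds first, then biotinylated RON2 peptide at 25 nM; detection used donor plus acceptor beads, 10 µg/mL apiece, read by AlphaScreen after 30 min at room temperature.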
SARS PLpro yeast = inhibitors of SARS-CoV papain-like protease in yeast. S. cerevisiae expressing SARS-CoV PLpro, growth rescue. Potency, µM (doses to about 32.9 µM), actives largely listed as activators. actives 0.19% (n = 330,000). AID 485353; calls by dose curve; further: nearly all actives have a fitted effect of over 55% in size
Cycloheximide cs = affects cycloheximide protein synthesis inhibition readout, counter-screen | cell reporter, cycloheximide protein synthesis inhibition counterscreen | actives 12% (n = 300,000) | max response, %; in the data active means max response mostly above about 13%, no sharp cut-off; inactive means mostly below about 14%; further: read at 38.3 µM for the half of the compounds with a filed dose
Each line names hits and unclear results; the compound was inactive in the other large screens. Unless noted, the call rests on the fitted dose curve; in most records, active means well fitted curve in the direction sought with a large enough effect; inconclusive means small, poorly fitted or top-dose-only effect, or another doubt; inactive means no such curve, though single readings can be large; an effect the other way counts as inactive or inconclusive.

COc1ccc(-c2nnn(CC(=O)N(Cc3ccc(F)cc3)C(C(=O)NC3CCCC3)c3ccc(F)cc3)n2)cc1 (stereo not drawn)	none (no result: Shiga toxin inh, Pf growth 48h, Pf growth 96h, SARS PLpro yeast, Cycloheximide cs)
CCCCCN1CN(S(=O)(=O)c2cccs2)c2nc3ccccc3nc21	Pf growth 48h inconclusive, Pf growth 96h inconclusive, Cycloheximide cs 16
Cc1nc(SCC(=O)Nc2ccccn2)n[nH]1	none
CCc1ccc(NC(=O)c2cc(C)no2)cc1	Shiga toxin inh 70, Cycloheximide cs 47
COc1cccc(NC(=O)Cn2c(=O)n(-c3cc(OC)c(OC)c(OC)c3)c(=O)c3ccccc32)c1	Pf growth 48h 10.4µM, Pf growth 96h inconclusive
O=C(Nc1ccc2c(c1)OCO2)C1CCN(C(=O)CSc2ncnc3ccccc23)CC1	Shiga toxin inh 44.4, Pf growth 48h inconclusive, Cycloheximide cs 34.3
COc1ccc(N(C(=O)c2ccccc2OC)C2C=CS(=O)(=O)C2)c(OC)c1 (stereo not drawn)	none
COCC(C)NC(=O)CCSc1nc(-c2ccc(OC)cc2)cc(C(F)(F)F)n1 (stereo not drawn)	Pf growth 48h 5.2µM, Pf growth 96h 9.3µM
CCN(CC)c1ccc(CNCCc2ccccc2F)cc1	Pf growth 96h 9.28µM, AMA1 RON2 block inconclusive
COc1ccc(N(CC(=O)N2CCN(C)CC2)S(=O)(=O)c2ccccc2)cc1	none
Cc1ccc(S(=O)(=O)N(CC(=O)N2CCc3ccccc3C2)c2ccc(Cl)c(Cl)c2)cc1	Pf growth 48h 10µM, Pf growth 96h inconclusive
CCC(C(=O)NC1CCCC1)N(C(=O)Cn1nnc(-c2ccc(C)o2)n1)C(C)(C)C (stereo not drawn)	Pf growth 48h inconclusive, Pf growth 96h 2.33µM
CC(=O)c1ccc(NC(=O)COC(=O)/C=C/c2cccs2)cc1	none (no result: Shiga toxin inh, Pf growth 48h, Pf growth 96h, Cycloheximide cs)
CC(C)OCCCNC(=O)c1ccncc1	none (no result: Pf growth 96h)
COc1ccc(/C=N/N2CCOCC2)cc1Cn1cc([N+](=O)[O-])cn1	Cycloheximide cs 15.1
C/C(=N\NC(=O)c1cc(-c2cccs2)nc2ccccc12)c1ccccn1	Pf growth 48h inconclusive, Pf growth 96h inconclusive
COc1ccc(C(CC(=O)N2CCN(c3ccccc3)CC2)c2c(OC)cc(OC)c3ccc(=O)oc23)cc1 (stereo not drawn)	Pf growth 48h 7.38µM, Pf growth 96h 8.28µM
O=C(O)COn1c(-c2ccccc2)nc2ccc(Cl)cc21	Cycloheximide cs 22
Cc1nnc(SCC(=O)Nc2cc(-c3cc(C)c(C)cc3C)nn2-c2ccccc2)s1	Pf growth 48h inconclusive, Pf growth 96h inconclusive
CCN(CC)CCCNC(=O)c1ccc2c3n(nc2c1)-c1ccc(Cl)cc1CO3	Pf growth 48h inconclusive, Pf growth 96h inconclusive (no result: Shiga toxin inh, Cycloheximide cs)
COc1ccc(C(=O)Nc2ccc3oc(-c4cccc(F)c4)nc3c2)cc1OC	Pf growth 96h inconclusive (no result: Pf growth 48h)
Cc1ccc(NS(=O)(=O)c2c(C)noc2C)cc1	none
O=C(CCN1CCN(Cc2ccccc2)CC1)Nc1ccccc1Cl	Pf growth 48h inconclusive
CC1=NN(C(N)=S)C(=O)C1N=Nc1ccc(Br)cc1 (stereo not drawn)	Pf growth 48h 9.28µM, Pf growth 96h inconclusive, Cycloheximide cs 38.6
Cc1cc(C)n(C(N)=NC(=O)c2ccccc2)n1	none (no result: Shiga toxin inh, Pf growth 48h, Pf growth 96h, SARS PLpro yeast, Cycloheximide cs)
Cc1ccc(Nc2nc(N/N=C/c3c[nH]c4ccccc34)nc(N3CCOCC3)n2)cc1	Pf growth 48h inconclusive, Pf growth 96h inconclusive, Cycloheximide cs 15
C[C@@H]1CN([C@@H](C)CO)S(=O)(=O)c2ccc(C#CC3CCCCC3)cc2O[C@@H]1CN(C)Cc1cccnc1	none (no result: Shiga toxin inh, Pf growth 48h, Pf growth 96h, SARS PLpro yeast, Cycloheximide cs)
Cc1ccc(CC(=O)N(Cc2ccccc2)c2ccccn2)cc1	Pf growth 48h inconclusive
COc1cc(/C=N/NC(=O)NC23CC4CC(CC(C4)C2)C3)ccc1OCC(N)=O	Pf growth 48h 9.28µM, Pf growth 96h 5.86µM
Cc1ccc(NC2=CC(=O)CC(C)(C)C2)c(N)c1	Shiga toxin inh 128, Cycloheximide cs 60 (no result: Pf growth 96h)
O=C(Nc1cccc(S(=O)(=O)NC2=NCCC2)c1)c1c(F)cccc1Cl	none (no result: Shiga toxin inh, Cycloheximide cs)
N#Cc1nc(-c2ccc(F)cc2)oc1NCc1cccc2c1OCO2	Cycloheximide cs 34
CCn1nc(C)c(CNC(=O)CCc2nnc(-c3ccc(C(C)=O)s3)o2)c1C	none
Nc1cc(Cl)ccc1C(=O)OCC(=O)NCC1CCCO1 (stereo not drawn)	none (no result: Shiga toxin inh, Pf growth 48h, Pf growth 96h, Cycloheximide cs)
O=C(CCNC(=O)c1ccc([N+](=O)[O-])cc1)NCc1ccccc1	Pf growth 48h inconclusive (no result: Shiga toxin inh, Cycloheximide cs)
O=[N+]([O-])c1ccc(Oc2cccc(C(F)(F)F)c2)nc1	none
Cc1ccc(NC(=O)CCC(=O)N/N=C/c2ccccc2O)cc1	none
O=C(COC(=O)c1n[nH]c2ccccc12)c1cccc(Br)c1	Cycloheximide cs 18
O=c1c2ccccc2nc(SCc2nc3ccccc3s2)n1Cc1ccco1	none
CCn1c(Cn2nnc(-c3ccccc3)n2)nnc1SCC(=O)Nc1ccc(C(C)=O)cc1	Shiga toxin inh 57, Pf growth 48h inconclusive, Pf growth 96h inconclusive, Cycloheximide cs 44
COc1ccc(-c2cn[nH]c2-c2ccc(OCc3ccc(F)cc3)cc2O)cc1OC	Pf growth 48h 10.4µM
CCCCC(c1nnnn1Cc1ccco1)N1CCN(c2nc3ccccc3s2)CC1 (stereo not drawn)	Shiga toxin inh 62.4, Pf growth 48h 9.28µM, Cycloheximide cs 23.0 (no result: Pf growth 96h)
CCC1CCCCN1C(=O)CSc1nnc(-c2cccc(Cl)c2)o1 (stereo not drawn)	Shiga toxin inh 98, Cycloheximide cs 29
COc1ccc(C2c3[nH]c4ccccc4c3CCN2CCCn2cccn2)c(F)c1 (stereo not drawn)	Pf growth 48h inconclusive
CCCCN(C(=O)CN1CCOCC1)c1c(N)n(CC(C)C)c(=O)[nH]c1=O	none
CSCc1ccc(C(=O)NC2CC(C)(C)Cc3c2cnn3-c2ccc(F)cc2)o1 (stereo not drawn)	Pf growth 48h inconclusive, Pf growth 96h inconclusive, Cycloheximide cs 28
O=C1N/C(=C/c2ccc(N3CCCC3)cc2)C(=O)N1c1ccccc1	Shiga toxin inh 49, Pf growth 96h inconclusive, Cycloheximide cs 17
Cc1cc(=O)oc2cc(NC(=S)NNC(=O)c3c(Cl)cnn3C)ccc12	Shiga toxin inh 48, Pf growth 96h inconclusive
Cc1ccc(/C=C(\C#N)C(=O)Nc2c(C)cccc2C)s1	Pf growth 96h 7.4µM (no result: Pf growth 48h)
CCCOc1ccc(CNC(=O)CCC(=O)n2ncc3cc(C)ccc32)cc1	none
CCN(CC)CCCN(Cc1cc2cc3c(cc2[nH]c1=O)OCCO3)C(=O)Nc1ccccc1	Pf growth 48h 10µM (no result: Pf growth 96h)
